Test results: article PMC7862700, “An all-to-all approach to the identification of sequence-specific readers for epigenetic DNA modifications on cytosine”

How the values were obtained:
Experiment in all cases: DAPPL (digital affinity profiling via proximity ligation, sequencing); 10 mM Tris-HCl pH 7.5, 50 mM NaCl, 1 mM DTT, 4% glycerol, room temperature, 30 min; GST-TFs on glutathione beads, 16-mer random dsDNA library, 0.1% formaldehyde crosslink after washing; high values mean tight binding
Conditions in all cases: protein: recombinant; tags: N-terminal GST; dsDNA, one strand shown
[1] = biological target: T1, FLI1 (Homo sapiens, UniProt Q01543 1-452)
T1 sequence: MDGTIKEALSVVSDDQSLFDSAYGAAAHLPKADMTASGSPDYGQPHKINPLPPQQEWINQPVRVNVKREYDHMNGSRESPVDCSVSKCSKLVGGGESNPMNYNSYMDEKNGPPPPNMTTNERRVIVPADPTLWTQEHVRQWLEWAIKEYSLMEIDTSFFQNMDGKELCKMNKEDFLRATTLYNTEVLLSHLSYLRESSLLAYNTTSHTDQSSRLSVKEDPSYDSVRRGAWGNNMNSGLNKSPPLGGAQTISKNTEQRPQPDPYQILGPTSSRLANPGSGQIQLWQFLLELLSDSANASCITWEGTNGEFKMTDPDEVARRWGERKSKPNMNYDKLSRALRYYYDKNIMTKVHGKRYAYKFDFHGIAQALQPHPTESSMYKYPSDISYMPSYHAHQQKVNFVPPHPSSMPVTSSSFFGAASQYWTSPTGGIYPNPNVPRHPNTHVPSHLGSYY
Procedure, shortened: (§1)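 GST fusions of human transcription factors were expressed in yeast and captured with glutathione beads. Once given DNA barcodes and pooled alongside a tag-only sample, they were incubated for 30 min at room temperature with 200 nmole of a random double-stranded 16-mer DNA library in Tris/NaCl/DTT/glycerol buffer, then washed, crosslinked (0.1% formaldehyde), proximity-ligated, PCR-amplified and sequenced on an Illumina NextSeq500. The binding signal of each hexamer is its read frequency for a factor divided by its frequency for the tag-only sample.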

[2] = biological target: T2, ELK1 (Homo sapiens, UniProt P19419 1-428)
T2 sequence: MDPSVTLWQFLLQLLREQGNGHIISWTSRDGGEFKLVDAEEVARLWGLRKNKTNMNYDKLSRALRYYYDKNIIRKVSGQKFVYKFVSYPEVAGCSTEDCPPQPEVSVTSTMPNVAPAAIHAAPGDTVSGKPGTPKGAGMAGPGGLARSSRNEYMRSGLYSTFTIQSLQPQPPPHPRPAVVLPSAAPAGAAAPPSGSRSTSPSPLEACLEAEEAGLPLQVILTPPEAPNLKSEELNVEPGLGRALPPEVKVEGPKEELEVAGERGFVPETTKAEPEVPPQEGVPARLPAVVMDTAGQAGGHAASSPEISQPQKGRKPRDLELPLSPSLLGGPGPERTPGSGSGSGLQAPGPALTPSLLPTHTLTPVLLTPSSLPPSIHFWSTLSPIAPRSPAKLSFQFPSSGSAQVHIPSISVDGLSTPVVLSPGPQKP
Procedure, shortened: as §1

[3] = biological target: T3, GABPA (Homo sapiens, UniProt Q06546 1-454)
T3 sequence: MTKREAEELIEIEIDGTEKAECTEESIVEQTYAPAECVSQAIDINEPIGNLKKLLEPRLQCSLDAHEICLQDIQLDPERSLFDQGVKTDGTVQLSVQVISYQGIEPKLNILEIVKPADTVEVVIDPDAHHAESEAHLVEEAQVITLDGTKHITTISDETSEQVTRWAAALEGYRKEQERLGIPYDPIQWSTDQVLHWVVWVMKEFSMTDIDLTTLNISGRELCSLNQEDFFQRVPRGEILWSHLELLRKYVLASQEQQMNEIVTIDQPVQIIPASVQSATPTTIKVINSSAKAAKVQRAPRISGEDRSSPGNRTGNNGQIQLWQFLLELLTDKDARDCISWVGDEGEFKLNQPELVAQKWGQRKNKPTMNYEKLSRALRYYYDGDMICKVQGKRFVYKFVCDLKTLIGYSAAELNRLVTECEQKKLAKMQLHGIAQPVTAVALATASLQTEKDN
Procedure, shortened: as §1

[4] = biological target: T4, ERG (Homo sapiens, UniProt P11308 1-479)
T4 sequence: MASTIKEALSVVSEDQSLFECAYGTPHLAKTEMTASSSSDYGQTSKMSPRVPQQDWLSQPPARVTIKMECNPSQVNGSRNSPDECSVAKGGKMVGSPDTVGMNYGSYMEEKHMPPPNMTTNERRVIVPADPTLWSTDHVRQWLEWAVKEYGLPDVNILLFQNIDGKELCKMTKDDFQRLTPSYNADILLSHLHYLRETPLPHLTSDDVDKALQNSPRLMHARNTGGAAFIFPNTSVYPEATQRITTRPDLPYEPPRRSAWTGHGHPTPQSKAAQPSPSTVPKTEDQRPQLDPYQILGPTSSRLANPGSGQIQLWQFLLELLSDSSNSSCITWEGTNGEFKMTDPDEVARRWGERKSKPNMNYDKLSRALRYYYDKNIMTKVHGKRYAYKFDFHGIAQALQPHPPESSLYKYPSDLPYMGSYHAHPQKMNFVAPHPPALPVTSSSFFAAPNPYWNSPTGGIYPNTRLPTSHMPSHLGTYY
Procedure, shortened: as §1

[5] = biological target: ELF1 (Homo sapiens, UniProt P32519 1-619)
Procedure, shortened: as §1

[6] = biological target: T5, EHF (Homo sapiens, UniProt Q9NZC4 1-300)
T5 sequence: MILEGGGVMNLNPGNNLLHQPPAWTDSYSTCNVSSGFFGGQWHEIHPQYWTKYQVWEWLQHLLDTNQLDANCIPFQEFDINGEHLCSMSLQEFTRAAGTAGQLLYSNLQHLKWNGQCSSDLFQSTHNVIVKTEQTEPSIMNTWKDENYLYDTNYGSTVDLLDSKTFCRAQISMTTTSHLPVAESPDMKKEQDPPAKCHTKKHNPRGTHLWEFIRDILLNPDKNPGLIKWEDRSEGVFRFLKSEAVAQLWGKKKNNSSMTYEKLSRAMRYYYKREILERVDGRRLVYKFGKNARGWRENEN
Procedure, shortened: as §1

[7] = biological target: SPI1 (Homo sapiens, UniProt P17947 1-270)
Procedure, shortened: as §1

[8] = biological target: SPIB (Homo sapiens, UniProt Q01892 1-262)
Procedure, shortened: as §1

[9] = biological target: T6, ELK3 (Homo sapiens, UniProt P41970 1-407)
T6 sequence: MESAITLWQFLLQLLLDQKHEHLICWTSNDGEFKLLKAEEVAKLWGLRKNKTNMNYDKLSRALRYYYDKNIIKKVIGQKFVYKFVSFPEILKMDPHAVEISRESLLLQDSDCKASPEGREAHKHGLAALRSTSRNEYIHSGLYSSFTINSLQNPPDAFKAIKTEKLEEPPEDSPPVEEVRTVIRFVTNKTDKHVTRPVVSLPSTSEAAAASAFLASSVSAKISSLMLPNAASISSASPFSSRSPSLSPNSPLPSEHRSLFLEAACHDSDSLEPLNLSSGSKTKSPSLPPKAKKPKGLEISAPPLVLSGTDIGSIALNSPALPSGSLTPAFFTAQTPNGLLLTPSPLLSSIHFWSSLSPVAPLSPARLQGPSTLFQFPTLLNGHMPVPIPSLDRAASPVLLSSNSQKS
Procedure, shortened: as §1

SPIB, sequence (Q01892 whole entry): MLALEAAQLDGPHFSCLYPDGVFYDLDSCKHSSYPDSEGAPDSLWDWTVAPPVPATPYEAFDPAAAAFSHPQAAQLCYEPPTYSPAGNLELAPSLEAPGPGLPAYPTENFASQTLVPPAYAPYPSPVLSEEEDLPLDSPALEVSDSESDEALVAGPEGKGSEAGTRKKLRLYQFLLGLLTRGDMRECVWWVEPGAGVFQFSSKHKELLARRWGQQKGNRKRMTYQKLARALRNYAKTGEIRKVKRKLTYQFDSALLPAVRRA
ELF1, sequence (P32519 whole entry): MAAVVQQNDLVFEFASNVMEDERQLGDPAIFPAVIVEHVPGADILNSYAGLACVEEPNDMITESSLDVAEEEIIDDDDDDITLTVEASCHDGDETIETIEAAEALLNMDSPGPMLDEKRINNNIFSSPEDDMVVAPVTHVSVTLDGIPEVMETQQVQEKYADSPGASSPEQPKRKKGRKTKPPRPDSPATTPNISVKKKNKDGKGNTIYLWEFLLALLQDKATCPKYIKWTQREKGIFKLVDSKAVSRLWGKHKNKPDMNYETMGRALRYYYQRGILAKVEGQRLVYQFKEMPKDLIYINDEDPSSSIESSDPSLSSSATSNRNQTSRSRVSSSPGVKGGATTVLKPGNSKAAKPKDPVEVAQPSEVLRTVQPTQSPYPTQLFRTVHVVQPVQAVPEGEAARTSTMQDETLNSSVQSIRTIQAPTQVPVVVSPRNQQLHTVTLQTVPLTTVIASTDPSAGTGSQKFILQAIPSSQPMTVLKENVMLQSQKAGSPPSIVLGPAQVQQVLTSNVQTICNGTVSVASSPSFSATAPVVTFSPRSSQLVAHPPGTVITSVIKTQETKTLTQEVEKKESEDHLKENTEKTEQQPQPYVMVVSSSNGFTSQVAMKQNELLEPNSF

## TTCGTA
[1]
  binding signal: 1.32 fold enrichment (6-mer frequency, TF over GST control)
[2]
  binding signal: 1.44 fold enrichment (6-mer frequency, TF over GST control)
[3]
  binding signal: 1.29 fold enrichment (6-mer frequency, TF over GST control)
[4]
  binding signal: 1.38 fold enrichment (6-mer frequency, TF over GST control)
[5]
  binding signal: 1.35 fold enrichment (6-mer frequency, TF over GST control)
[6]
  binding signal: 1.34 fold enrichment (6-mer frequency, TF over GST control)
[7]
  binding signal: 1.24 fold enrichment (6-mer frequency, TF over GST control)
[8]
  binding signal: 1.35 fold enrichment (6-mer frequency, TF over GST control)
[9]
  binding signal: 1.41 fold enrichment (6-mer frequency, TF over GST control)
